Results filed as inconclusive are left out. Active and inactive are the calls of the source.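 Rule for the calls, unless noted: active = normalized viability below 100% at a tested concentration; inactive = the rest.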
What was measured:
[1] = viability loss in pontine glioma line – cell-based, SU-DIPG-XVII, MIPE5.0, CellTiter-Glo, qHTS, dose response (AID 1347060; cut-off not given, nearly all actives have AC50 up to about 26 µM;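 for AC50: cells exposed to compound for 48 hours before viability readout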); conditions: CellTiter-Glo ATP luminescence
[2] = viability loss in pontine glioma line – cell-based, SU-DIPG-XIII, MIPE4.0, CellTiter-Glo, qHTS, dose response (AID 1347061; cut-off not given, nearly all actives have AC50 up to about 37 µM;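 note: cells exposed to compound for 48 hours before readout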); conditions: CellTiter-Glo ATP luminescence
[3] = viability loss in pontine glioma line – cell-based, JHH-DIPG-1, MIPE4.0, CellTiter-Glo, qHTS, dose response (AID 1347062; cut-off not given, nearly all actives have AC50 up to about 27 µM;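 for AC50: cells exposed to compound for two days before readout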); conditions: JHH-DIPG-1 viability, CellTiter-Glo ATP luminescence
[4] = viability loss in pontine glioma line – cell-based, SU-DIPG-IV, MIPE4.0, CellTiter-Glo, qHTS, dose response (AID 1347063; cut-off not given, nearly all actives have AC50 up to about 30 µM;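 note: compound exposure lasted 48 hours before the viability readout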); conditions: CellTiter-Glo ATP luminescence
[5] = viability loss in pontine glioma line – cell-based, SU-DIPG-XXV, MIPE5.0, CellTiter-Glo, qHTS, dose response (AID 1347065; cut-off not given, nearly all actives have AC50 up to about 26 µM;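 note: cells exposed to compound for 48 hours before ATP readout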); conditions: CellTiter-Glo ATP luminescence
[6] = growth inhibition of DIPG cells – cell-based, MIPE4.0 library, CellTiter-Glo luminescence, qHTS (AID 1347066; cut-off not given, nearly all actives have AC50 up to about 30 µM;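 note: cells exposed to compound for 48 hours before readout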); conditions: SU-DIPG-VI viability, CellTiter-Glo ATP luminescence
[7] = JHH-DIPG-1 glioma cell viability, MIPE5.0 library, CellTiter-Glo luminescence, qHTS (AID 1347067; cut-off not given, nearly all actives have AC50 up to about 26 µM;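 note: cells exposed to compound for 48 hours before readout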); conditions: JHH-DIPG-1 glioma viability, CellTiter-Glo ATP luminescence
[8] = growth inhibition of DIPG cells – cell-based, MIPE5.0 library, qHTS (AID 1347068; cut-off not given, nearly all actives have IC50 up to about 30 µM;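 for IC50: cells exposed to compound for 48 hours before viability readout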); conditions: SU-DIPG-XXV viability
[9] = compounds altering HSF1 focus formation in cells – imaging, Selleck Cancer Library (AID 1347162; in the data active = plate-normalised HSF1 focus index below about 0.46); conditions: human cells, HSF1 nuclear foci imaging, at 10 µM; SSMD: measured here: HSF1 foci SSMD mean; cell count: measured here: cell number; plate-normalised HSF1 focus index: stronger effect = lower value
[10] = drug combination growth inhibition, ovarian cancer – cell-based, oncology-focused library, rucaparib conditional, profiling panel (AID 1508598); conditions: patient-derived ovarian cancer cells, CellTiter-Glo viability, 144 h, stronger effect = lower value
[11] = viability loss with induced miR-34 in A549 – imaging, A549 dox-inducible miR-34, nuclei and caspase counts, primary screen (AID 1347080;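 active = compounds whose cell count with miR-34 switched on is under 0.7 times the count with it off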); conditions: A549 miR-34 inducible, Hoechst nuclei count, 48 h
[12] = viability loss in pontine glioma line – cell-based, SU-DIPG-XIII, MIPE5.0, CellTiter-Glo, qHTS, dose response (AID 1347064; cut-off not given, nearly all actives have AC50 up to about 23 µM); conditions: CellTiter-Glo ATP luminescence
[13] = at 0.000305 µM, OCI-C5x cells, with rucaparib 10 µM, 100% = cells with rucaparib alone
[14] = at 0.000305 µM, OCI-C5x cells, without rucaparib
[15] = at 0.000305 µM, OCI-P5x cells, with rucaparib 20 µM, 100% = cells with rucaparib alone
[16] = at 0.000305 µM, OCI-P5x cells, without rucaparib
[17] = at 0.00122 µM, OCI-C5x cells, with rucaparib 10 µM, 100% = cells with rucaparib alone
[18] = at 0.00122 µM, OCI-C5x cells, without rucaparib
[19] = at 0.00122 µM, OCI-P5x cells, with rucaparib 20 µM, 100% = cells with rucaparib alone
[20] = at 0.00122 µM, OCI-P5x cells, without rucaparib
[21] = at 0.00488 µM, OCI-C5x cells, with rucaparib 10 µM, 100% = cells with rucaparib alone
[22] = at 0.00488 µM, OCI-C5x cells, without rucaparib
[23] = at 0.00488 µM, OCI-P5x cells, with rucaparib 20 µM, 100% = cells with rucaparib alone
[24] = at 0.00488 µM, OCI-P5x cells, without rucaparib
[25] = at 0.0195 µM, OCI-C5x cells, with rucaparib 10 µM, 100% = cells with rucaparib alone
[26] = at 0.0195 µM, OCI-C5x cells, without rucaparib
[27] = at 0.0195 µM, OCI-P5x cells, with rucaparib 20 µM, 100% = cells with rucaparib alone
[28] = at 0.0195 µM, OCI-P5x cells, without rucaparib
[29] = at 0.0781 µM, OCI-C5x cells, with rucaparib 10 µM, 100% = cells with rucaparib alone
[30] = at 0.0781 µM, OCI-C5x cells, without rucaparib
[31] = at 0.0781 µM, OCI-P5x cells, with rucaparib 20 µM, 100% = cells with rucaparib alone
[32] = at 0.0781 µM, OCI-P5x cells, without rucaparib
[33] = at 0.313 µM, OCI-C5x cells, with rucaparib 10 µM, 100% = cells with rucaparib alone
[34] = at 0.313 µM, OCI-C5x cells, without rucaparib
[35] = at 0.313 µM, OCI-P5x cells, with rucaparib 20 µM, 100% = cells with rucaparib alone
[36] = at 0.313 µM, OCI-P5x cells, without rucaparib
[37] = at 1.25 µM, OCI-C5x cells, with rucaparib 10 µM, 100% = cells with rucaparib alone
[38] = at 1.25 µM, OCI-C5x cells, without rucaparib
[39] = at 1.25 µM, OCI-P5x cells, with rucaparib 20 µM, 100% = cells with rucaparib alone
[40] = at 1.25 µM, OCI-P5x cells, without rucaparib
[41] = at 5 µM, OCI-C5x cells, with rucaparib 10 µM, 100% = cells with rucaparib alone
[42] = at 5 µM, OCI-C5x cells, without rucaparib
[43] = at 5 µM, OCI-P5x cells, with rucaparib 20 µM, 100% = cells with rucaparib alone
[44] = at 5 µM, OCI-P5x cells, without rucaparib

Cc1[nH]nc2ccc(-c3cncc(OC[C@@H](N)Cc4ccccc4)c3)cc12
AC50 [1]: 1660 nM (active)
AC50 [2]: 4690 nM (active)
AC50 [3]: 1180 nM (active)
AC50 [4]: 2640 nM (active)
AC50 [5]: 1480 nM (active)
AC50 [6]: 10500 nM (active)
AC50 [7]: 1480 nM (active)
IC50 [8]: 1660 nM (active)

C1Cc2[nH]nc(-c3nn[nH]n3)c2C1
outcome [1]: inactive
outcome [2]: inactive
outcome [3]: inactive
outcome [4]: inactive
outcome [5]: inactive
outcome [6]: inactive
outcome [7]: inactive
outcome [8]: inactive

COc1nc(-c2ccc3c(c2)OCO3)n(-c2ccc(NC(=O)CSc3ccccc3)cc2)n1
outcome [1]: inactive
outcome [2]: inactive
outcome [3]: inactive
outcome [4]: inactive
outcome [5]: inactive
outcome [6]: inactive
outcome [8]: inactive
SSMD [9]: 0.993
cell count [9]: 6960
plate-normalised HSF1 focus index [9]: 1.06 (inactive)

C=C1C(=O)OC(CCCCCCCC)C1C(=O)O (configuration not stated)
outcome [1]: inactive
outcome [2]: inactive
outcome [3]: inactive
outcome [4]: inactive
outcome [5]: inactive
outcome [6]: inactive
outcome [7]: inactive
outcome [8]: inactive

CC[C@H](/C=C/[C@@H](C)[C@H]1CC[C@H]2[C@@H]3CC=C4C[C@@H](O)CC[C@]4(C)[C@H]3CC[C@]12C)C(C)C
outcome [1]: inactive
outcome [2]: inactive
outcome [3]: inactive
outcome [4]: inactive
outcome [5]: inactive
outcome [6]: inactive
outcome [7]: inactive
outcome [8]: inactive

CCN1CCN(Cc2ccc(-c3cc4c(N[C@H](C)c5ccccc5)ncnc4[nH]3)cc2)CC1
AC50 [1]: 14800 nM (active)
AC50 [2]: 5260 nM (active)
AC50 [3]: 13200 nM (active)
AC50 [4]: 46.9 nM (active)
AC50 [5]: 18600 nM (active)
AC50 [6]: 23500 nM (active)
SSMD [9]: 1.68
cell count [9]: 7280
plate-normalised HSF1 focus index [9]: 1.06 (inactive)
viability [10, 13]: 113% (inactive)
viability [10, 14]: 121% (inactive)
viability [10, 15]: 97.2% (active)
viability [10, 16]: 117% (inactive)
viability [10, 17]: 110% (inactive)
viability [10, 18]: 123% (inactive)
viability [10, 19]: 100% (active)
viability [10, 20]: 120% (inactive)
viability [10, 21]: 110% (inactive)
viability [10, 22]: 127% (inactive)
viability [10, 23]: 108% (inactive)
viability [10, 24]: 118% (inactive)
viability [10, 25]: 109% (inactive)
viability [10, 26]: 124% (inactive)
viability [10, 27]: 98% (active)
viability [10, 28]: 115% (inactive)
viability [10, 29]: 106% (inactive)
viability [10, 30]: 129% (inactive)
viability [10, 31]: 102% (inactive)
viability [10, 32]: 123% (inactive)
viability [10, 33]: 119% (inactive)
viability [10, 34]: 146% (inactive)
viability [10, 35]: 98.7% (active)
viability [10, 36]: 112% (inactive)
viability [10, 37]: 96.1% (active)
viability [10, 38]: 114% (inactive)
viability [10, 39]: 90.3% (active)
viability [10, 40]: 118% (inactive)
viability [10, 41]: 70.8% (active)
viability [10, 42]: 117% (inactive)
viability [10, 43]: 64.4% (active)
viability [10, 44]: 105% (inactive)

Cc1nc2cnc3ccc(C#Cc4cccnc4)cc3c2n1-c1ccc(C(C)(C)C#N)cc1
AC50 [1]: 468 nM (active)
AC50 [2]: 590 nM (active)
AC50 [3]: 166 nM (active)
AC50 [4]: 29.6 nM (active)
AC50 [5]: 209 nM (active)
AC50 [6]: 1180 nM (active)
AC50 [7]: 1660 nM (active)
IC50 [8]: 2630 nM (active)

O=C(CN1C(=O)C2(CCCC2)NC[C@H]1c1cc(F)cc(F)c1)Nc1ccc2c(c1)C[C@@]1(C2)C(=O)Nc2ncccc21
outcome [1]: inactive
outcome [2]: inactive
outcome [3]: inactive
outcome [4]: inactive
outcome [5]: inactive
outcome [6]: inactive
outcome [7]: inactive
outcome [8]: inactive

C[C@@H]1CC[C@@]2(OC1)OC1CC3C4CC=C5CC(O)CCC5(C)C4CCC3(C)C1[C@@H]2C (some centres not stated)
outcome [1]: inactive
outcome [2]: inactive
outcome [3]: inactive
outcome [4]: inactive
outcome [5]: inactive
outcome [6]: inactive
outcome [7]: inactive
outcome [8]: inactive

CC(C)[C@H](C(=O)Nc1ccc(C(=O)NO)cc1)c1ccccc1
AC50 [1]: 1860 nM (active)
AC50 [2]: 3720 nM (active)
AC50 [3]: 1870 nM (active)
AC50 [4]: 2350 nM (active)
AC50 [5]: 1320 nM (active)
AC50 [6]: 833 nM (active)
fold change ([11]; stronger effect = lower value, cell number ratio, induced over uninduced): 0.834 (inactive)
fold change ([11]; measured here: relative caspase fold change +Dox/-Dox): 1.7
cell count ([11]; measured here: total cells with miR-34 induction, stronger effect = lower value): 1610
cell count ([11]; measured here: total cells without miR-34 induction): 1930
SSMD [9]: -4.69
cell count [9]: 7300
plate-normalised HSF1 focus index [9]: 0.833 (inactive)
viability [10, 13]: 112% (inactive)
viability [10, 14]: 136% (inactive)
viability [10, 15]: 105% (inactive)
viability [10, 16]: 114% (inactive)
viability [10, 17]: 116% (inactive)
viability [10, 18]: 139% (inactive)
viability [10, 19]: 102% (inactive)
viability [10, 20]: 116% (inactive)
viability [10, 21]: 104% (inactive)
viability [10, 22]: 135% (inactive)
viability [10, 23]: 87.9% (active)
viability [10, 24]: 107% (inactive)
viability [10, 25]: 101% (inactive)
viability [10, 26]: 139% (inactive)
viability [10, 27]: 89.2% (active)
viability [10, 28]: 110% (inactive)
viability [10, 29]: 99.7% (active)
viability [10, 30]: 145% (inactive)
viability [10, 31]: 82.7% (active)
viability [10, 32]: 92.5% (active)
viability [10, 33]: 46.8% (active)
viability [10, 34]: 41.1% (active)
viability [10, 35]: 49.2% (active)
viability [10, 36]: 66.8% (active)
viability [10, 37]: 10.3% (active)
viability [10, 38]: 11% (active)
viability [10, 39]: 31.4% (active)
viability [10, 40]: 39.9% (active)
viability [10, 41]: 5.04% (active)
viability [10, 42]: 5.5% (active)
viability [10, 43]: 2.82% (active)
viability [10, 44]: 3.14% (active)

Cc1cc2c(cc1C1(c3ccc(C(=O)O)cn3)CC1)C(C)(C)CCC2(C)C
outcome [1]: inactive
outcome [2]: inactive
outcome [3]: inactive
outcome [4]: inactive
outcome [12]: inactive
outcome [8]: inactive
SSMD [9]: 2.63
cell count [9]: 7020
plate-normalised HSF1 focus index [9]: 1.16 (inactive)

COc1ccc(OC)c(-c2nnc3ccc(-c4ccc(OC)c(O[C@@H]5CCOC5)c4)nn23)c1
AC50 [1]: 2950 nM (active)
AC50 [2]: 26400 nM (active)
AC50 [3]: 7430 nM (active)
AC50 [4]: 14800 nM (active)
AC50 [5]: 2630 nM (active)
AC50 [6]: 11800 nM (active)
